“And” between values parts separate entries of the source, which are not always exact repeats. Equal values may be shown once. Records with an inconclusive call do not appear. Where a structure was tested more than once in an assay, its records may differ in their call. The source made the active and inactive calls. The call rests on the fitted dose curve; in most records, active means well fitted inhibition curve with a large enough effect in the repeat runs; inconclusive means weak or mixed curves; inactive means no such curve, though single readings can be large or run the other way.
On the % scale 0 is the no-effect control and ±100 the full control effect; potency means the concentration at half of the fitted maximal effect.

Sequence of Cytochrome P450 2D6 (Homo sapiens) (P10635 whole entry, looked up): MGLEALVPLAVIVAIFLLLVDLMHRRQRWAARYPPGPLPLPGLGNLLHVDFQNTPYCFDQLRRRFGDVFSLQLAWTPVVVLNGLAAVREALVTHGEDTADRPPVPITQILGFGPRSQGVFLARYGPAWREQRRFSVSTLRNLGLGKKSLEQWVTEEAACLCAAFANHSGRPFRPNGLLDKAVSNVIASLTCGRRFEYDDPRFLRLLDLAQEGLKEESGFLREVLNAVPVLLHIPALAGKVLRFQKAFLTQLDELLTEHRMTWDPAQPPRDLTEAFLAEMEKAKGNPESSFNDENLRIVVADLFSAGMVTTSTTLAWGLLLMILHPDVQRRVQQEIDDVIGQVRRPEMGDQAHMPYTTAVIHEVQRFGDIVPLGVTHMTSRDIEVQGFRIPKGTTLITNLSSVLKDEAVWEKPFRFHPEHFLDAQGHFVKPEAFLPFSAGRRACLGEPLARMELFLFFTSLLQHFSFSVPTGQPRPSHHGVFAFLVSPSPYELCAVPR

The target of the experiment is Cytochrome P450 2D6 (Homo sapiens) (UniProt P10635). As to the kind of experiment: Cytochrome P450 Family 2 Subfamily D Member 6 (CYP2D6) small molecule antagonists: luciferase reporter qHTS assay (AID 1671196). Further: nearly all actives have a fitted effect of over 50% in size. Particulars: P450-Glo CYP2D6 enzyme assay, luciferin luminescence, 1 h; series mostly up to 115 µM; activity change, negative = inhibition: at the top concentration. From the text:
U.S. Tox21 Program National Center for Advancing Translational Sciences [NCATS] U.S. Environmental Protection Agency [EPA] National Institutes of Environmental Health Sciences [NIEHS] National Toxicology Program [NTP] U.S. Food and Drug Administration [FDA] Tox21 Assay Overview: Cytochrome P450 (CYP) enzymes are membrane-bound hemeproteins that play a key role in metabolism of drugs and xenobiotics. Evaluation of the effect of chemicals on CYP isozymes is useful to minimize the adverse drug reactions and toxicities in drug development process. Tox21 chemicals were tested for their effect on CYP enzyme activities by using P450-Glo (TM) screening systems (Promega Corporation, Madison, WI). These systems provide a luminescent method containing proluciferin substrates and are converted to luciferin products by CYP isozymes. The luciferin products formed are detected with a luciferin detection reagent, and the amount of light produced is proportional to CYP activity. P450-Glo (TM) CYP2D6 screening system (Catalog. No. V9890) was used to detect the compounds that interfere in CYP2D6 activity.
Tox21 Assay Protocol Summary: Two ul of enzyme-substrate mix was dispensed into medium binding white/solid 1536-well plates (Greiner Bio-One North America Inc., Monroe, NC) using a BioRaptr Flying Reagent Dispenser (FRD, Beckman Coulter, Brea, CA). […] The assay plates were incubated at room temperature for 10 min. Then 2 ul of NADPH regeneration solution was added to each well of the assay plates using an FRD and incubated at room temperature for 1 h. The reaction was stopped by adding 4 ul of detection reagent using an FRD and after 20 min incubation at room temperature the luminescence signal was measured using a ViewLux plate reader (Perkin Elmer, Shelton, CT). Data were expressed as relative luminescence units.
For orientation: A reporter such as luciferase makes a cellular process visible.
For the compound `[O-][n+]1ccccc1SSc1cccc[n+]1[O-]`, the Potency was 2.13 µM (active). As for `Nc1ccc2cc(S(=O)(=O)O)cc(O)c2c1N=Nc1ccccc1C(F)(F)F`, the “activity change, negative = inhibition” value is -22.5% (inactive). Consider `C/C=C1/C(=O)C[C@H]2[C@@H]3CCC4=CC(=O)CC[C@]4(C)[C@H]3CC[C@]12C`, for which the “activity change, negative = inhibition” value was -22.5% (inactive). Same read-out and setting: the value for `CCCCCCCC(=O)[O-].CCCCCCCC(=O)[O-].[Zn+2]` was -15.5% [at 53 µM] (inactive). Consider `CN(C)CCCOC1(Cc2ccccc2)CCCCCC1`, for which the Potency is 1.55 µM (active). `CC/C(=C(\c1ccc(O)cc1)c1ccc(OCCN(C)C)cc1)c1ccccc1`: the Potency was 40 µM (active). `CCCCCCCCCCC=O`: the “activity change, negative = inhibition” value was -16.9% (inactive). On the same count and under the same terms, then `COC(=O)C1=C(C)NC(C)=C(C(=O)OCCc2ccc(N3CCN(C(c4ccccc4)c4ccccc4)CC3)cc2)C1c1cccc([N+](=O)[O-])c1` (stereo not given), with -14.9% [at 53 µM] (inactive); and `O=C(Nc1ccc(Oc2ccc(Cl)cc2)c(Cl)c1)c1cc(I)cc(I)c1O`, with -18.3% [at 53 µM] (inactive); and `N#CC1(c2ccc(F)cc2)CCC(=O)CC1`, with -0.378% [at 53 µM] (inactive).

On to `CC1=NC(C)OC1C` (stereo not given), for which the Potency was 71 µM (active). In the case of `O=C1c2ccccc2Cc2ccccc21`, the “activity change, negative = inhibition” value is -17.5% (inactive). In the case of `CCCCCCCCCCCCCCCCCC[N+](C)(C)C`, the Potency is 0.635 µM (active). With `CCOc1ccc2nc3cc(N)ccc3c(N)c2c1`, the Potency was 15.5 µM (active). As for `CCCC(C)c1ccccc1O` (stereo not given), the “activity change, negative = inhibition” value is -12.7% (inactive). With `COCCCC/C(=N\OCCN)c1ccc(C(F)(F)F)cc1`, the Potency was 1.95 µM (active). Consider `N=C1N=C(N)c2cc3ccccc3cc21`, for which the Potency is 32.6 µM (active). Same read-out and setting: the value for `CCCCCCCCNC(C)C(O)c1ccc(SC(C)C)cc1` (stereo not given) was 1.95 µM (active); that for `C[C@H](CCC(=O)O)[C@H]1CC[C@H]2[C@@H]3CC[C@@H]4C[C@H](O)CC[C@]4(C)[C@H]3CC[C@]12C` was “inactive and 35.6 µM (active)”. As to `C/C=C(\C)C(=O)OCc1ccccc1`, the “activity change, negative = inhibition” value was 0.611% (inactive). Turning to `CC(C)OC(=O)c1cc2c(OCC(O)CNC(C)(C)C)cccc2[nH]1` (stereo not given), the Potency was 13.8 µM (active). `CC[C@@]1(O)C(=O)OCc2c1cc1n(c2=O)Cc2c-1nc1ccccc1c2/C=N/OC(C)(C)C`: the “activity change, negative = inhibition” value is -12.6% [at 53 µM] (inactive).

Regarding `O=C(N/N=C/c1ccccc1O)c1ccncc1`, the Potency is 27.5 µM (active).

In the case of `O=C1Cc2cc(CCN3CCN(c4nsc5ccccc45)CC3)c(Cl)cc2N1`, the “activity change, negative = inhibition” value is -101% [at 53 µM] (inactive). Still for that read-out and setting: the value for `NC(=O)CC[C@@H]1NC(=O)[C@H](Cc2ccccc2)NC(=O)[C@H](Cc2ccc(O)cc2)NC(=O)CCSSC[C@@H](C(=O)N2CCC[C@H]2C(=O)N[C@@H](CCCN=C(N)N)C(=O)NCC(N)=O)NC(=O)[C@H](CC(N)=O)NC1=O` was -9.44% [at 53 µM] (inactive). Take `CCCCCCCCCCCCCCCC[N+](C)(C)CCN(Cc1ccc(OC)cc1)c1ncccn1`: the Potency was 15.5 µM (active). In the case of `CCCCN1CCCC[C@H]1C(=O)Nc1c(C)cccc1C`, the Potency is 0.617 µM (active).

Take `O=C(Oc1cccc2cccnc12)c1ccccc1`: the “activity change, negative = inhibition” value was -5.91% [at 53 µM] (inactive). As for `Cc1cc(C2CCCCC2)n(O)c(=O)c1`, the “activity change, negative = inhibition” value is 1% [at 53 µM] (inactive).

Regarding `O=c1[nH]cnc2nc[nH]c12`, the “activity change, negative = inhibition” value is -1.58% [at 53 µM] (inactive). Turning to `CC1(C)CCC(C)(C)c2cc(C(=O)Nc3ccc(C(=O)O)cc3)ccc21`, the “activity change, negative = inhibition” value was -1.25% (inactive). For `Clc1ccccc1C(c1ccccc1)(c1ccccc1)n1ccnc1`, the Potency was 39.9 µM (active). `CSc1cnc(C)cn1`: the “activity change, negative = inhibition” value was -13% [at 300 µM] (inactive). For `C[n+]1ccn(Cc2ccccc2)c1`, the Potency is 31.6 µM (active). Still for that read-out and setting: then `O=C(Nc1cccc(Cl)c1)OCC#CCCl`, with 39.9 µM (active); and `NC(=O)C1(N2CCCCC2)CCN(CCCN2c3ccccc3CCc3ccc(Cl)cc32)CC1`, with 7.76 µM (active). For `CCCC/C=C/CCCCO`, the “activity change, negative = inhibition” value was -1.93% (inactive). With `CCCCCCCCCCCCCCCC(=O)OC[C@H](O)[C@H]1OC(=O)C(O)=C1O`, the “activity change, negative = inhibition” value was -15% (inactive).

Consider `O=C(OCC(COC(=O)c1ccccc1)(COC(=O)c1ccccc1)COC(=O)c1ccccc1)c1ccccc1`, for which the “activity change, negative = inhibition” value is -9.59% (inactive). As to `CNCc1cc(F)ccc1Oc1ccc(Cl)c(Cl)c1`, the Potency is 1.78 µM (active).

These data come from PubChem BioAssay (Tox21).
